Compound activity from PubChem BioAssay.
Compounds with a hit are over-represented: about 19% of the library has one in this group of screens.
TDP1 cell noCPT – qHTS for Inhibitors of human tyrosyl-DNA phosphodiesterase 1 (TDP1): qHTS in cells in absence of CPT. DT40 Tdp1-/- hTDP1 cells, no CPT, ATP luminescence, 48 h. hit rate 15% among 420,000. Potency, µM (doses to about 46.2 µM), for inactives: top-dose activity change, negative = growth inhibition, actives largely listed as inhibitors; further: potency means the concentration at half of the fitted maximal effect; on the % scale 0 is the no-effect control and ±100 the full control effect; nearly all actives have a fitted effect of over 55% in size
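DT40 Tdp1-/-;hTDP1 cells, no CPT (DMSO vehicle only), 400 cells/well; compounds pin-transferred; ≥48 hr, 37 °C; CellTiter-Glo 30 min RT dark, luminescence read.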
DT40 TDP1 CPT – DT40-hTDP1 cell growth loss with CPT; Potency, µM (highest dose often 46.2 µM), without a hit: at the highest dose activity change, negative = growth inhibition, most hits filed as inhibitors; chicken DT40 Tdp1-/-;hTDP1 cells + 20 nM CPT, ATP luminescence, 48 h; hit rate 12% among 420,000; AID 686979; further: potency means the concentration at half of the fitted maximal effect; on the % scale 0 is the no-effect control and ±100 the full control effect; nearly all actives have a fitted effect of over 55% in size
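Chicken DT40 Tdp1-/- cells stably complemented with human TDP1 were seeded at 400 cells/well in medium containing 20 nM camptothecin, exposed to pin-transferred compounds, and grown at 37 °C for at least 48 hr. Viability was read as ATP luminescence.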
MCF10A rerep – DNA re-replication induction in MCF 10a cells | Potency, µM (titrated, usually from 46.1 µM), inactives show top-dose activity, positive = re-replication, most hits filed as activators | MCF 10A DNA re-replication, Hoechst nuclear intensity, 48 h | hit rate 2.9% among 350,000 | AID 624296; further: potency means the concentration at half of the fitted maximal effect; % of control where 0% means no effect; nearly all actives have a fitted effect of over 50% in size
IL-1B inflam inh – inflammasome signaling inhibition, IL-1 beta readout; activity change, % at 57.5 µM; THP-1 LPS/ATP IL-1B secretion, AlphaLISA, 16 h; hits give low values; hit rate 4.7% among 360,000; in the data active means activity change below about -50%; inconclusive means mostly about -30% to -49%; further: on the % scale 0 is the no-effect control and ±100 the full control effect
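THP-1 cells pretreated 1 hr with compounds (up to 57.5 uM final), then stimulated with LPS (250 ng/mL final) plus ATP (1.25 mM final); secreted IL-1B measured by AlphaLISA after 16 hr, decreased signal indicating inhibition.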
SW480 rereplic – induces DNA re-replication in SW480 colon adenocarcinoma cells | hit rate 1.8% among 340,000 | SW480 DNA re-replication, Hoechst DNA content imaging, 48 h | Potency, µM (series often up to 46.1 µM), without a hit: at the highest dose re-replication activation, actives largely listed as activators; further: potency means the concentration at half of the fitted maximal effect; % of control where 0% means no effect; nearly all actives have a fitted effect of over 55% in size
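Readout is total intensity of Hoechst-stained nuclei, excited at 405 nm and collected at 500-530 nm. Compound treatment lasted 48 hr at 37 C in 5% CO2 before staining.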
BCR signal inh – inhibitors of chronic active B-cell receptor signaling. ABC-DLBCL IkBa-CBG/CBR reporter, luminescence ratio, 4 h. Potency, µM (titrated, usually from 46.1 µM), for the others: at the top dose activity change, negative = inhibition, hits mostly inhibitors. hit rate 0.05% among 340,000; active means well fitted inhibition curve with a large enough effect in the signal ratio, with a control signal flat, not every such curve was filed as active; inconclusive means small, poorly fitted or top-dose-only effect, or effect the other way, or a change in a side signal; the % refers to the signal ratio;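 further: potency means the concentration at half of the fitted maximal effect; plate controls were basal doxycycline-induced cells for no effect and cells given 10 µM MG132 for full effect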
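Concentration-response series (up to 46 uM) were applied to TMD8 dual-reporter cells for 4 h at 37C with doxycycline. Green/red ratio, after filter-overlap correction, defined %Activity; red signal alone was normalised to basal cells and zero luminescence.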
An asterisk follows results filed as active; ? = inconclusive; . = no result shown; ! = a repeat was not active; [ ] = another dose, or the depositor's remark. Unless noted, the call rests on the fitted dose curve; in most records, active means well fitted curve in the direction sought with a large enough effect; inconclusive means small, poorly fitted or top-dose-only effect, or another doubt; inactive means no such curve, though single readings can be large; an effect the other way counts as inactive or inconclusive.

SMILES	TDP1 cell noCPT	DT40 TDP1 CPT	MCF10A rerep	IL-1B inflam inh	SW480 rereplic	BCR signal inh
Cc1ccc(N2CCn3c2nc2c3c(=O)n(CCc3ccccc3)c(=O)n2C)cc1C	-27%	-9%	.	.	.	.
C[C@@H]1CC=C[C@H]2[C@H]1C(=O)N(Cc1ccccc1)[C@H]2c1ccc(Br)cc1F	?	?	-1%	60	?	?
CCCOC(=O)c1ccc(Nc2nc3ccccc3nc2-n2nc(C)cc2C)cc1	-5%	-18%	.	.	.	.
Cc1cc(C)c(NC(=O)CSc2ccnc(=O)[nH]2)c(C)c1	-28%	?	.	.	.	-1%
Cc1ccc(SCc2[nH]nc3c2C(c2ccc(C)o2)C(C#N)=C(N)O3)cc1 (configuration not stated)	16µM*	16µM*	?	-5	8%	21%
CCOc1ccc(NS(=O)(=O)c2c(C)nc3sc(C)c(C)n3c2=O)cc1	?	18µM*	.	.	.	.
CSc1cccc(N2CC(C(=O)N3CCN(S(=O)(=O)c4ccccc4Cl)CC3)CC2=O)c1 (configuration not stated)	23µM*	?	4%	-23	2%	-4%
CC1CCN(c2ccc3c(c2)S(=O)(=O)c2cccc(C(=O)NCc4ccc(F)cc4)c2C3=O)CC1	?	?	?	50	?	-9%
CC(C)(C)C1CCc2onc(C(=O)Nc3ccc4c(c3)OCO4)c2C1 (configuration not stated)	?	-28%	?	-29	-16%	-1%
CCCC(=O)Nc1ccc(-c2csc(-c3cccnc3)n2)cc1	16µM*	?	6%	-30	14%	?
CC(=O)c1ccc(OC(=O)c2cc3ccccc3oc2=O)cc1	.	.	.	.	.	7%
Cc1cc(Nc2cccc(F)c2)nc(-c2ccccc2O)n1	?	?	1%	-61*	10%	6%
COC(=O)N/N=C/c1cn(CCOc2ccc(OC)cc2)c2ccccc12	?	?	2%	-21	-8%	-2%
C[N+](C)(C)CCC(=O)N1C/C(=C/c2ccccc2)C(=O)/C(=C\c2ccccc2)C1	0.92µM*	0.65µM*	?	-98*	0.73µM*	.
CCN(C(=O)c1ccc(S(=O)(=O)N2CCCCC2)cc1)C1CCS(=O)(=O)C1 (configuration not stated)	-9%	-14%	2%	3	21%	0%
CCCCN1C(=O)C(O)(CC(=O)c2ccc(CC)cc2)c2cc(Br)ccc21 (configuration not stated)	18µM*	?	.	.	.	.
NC(=S)N=Nc1c(O)n(Cc2ccc(F)cc2)c2ccccc12	?	16µM*	?	0	2%	?
CCCCc1ccc(S(=O)(=O)NC(=O)C2(C)CCN2C(=O)CCc2cccs2)cc1 (configuration not stated)	-14%	-23%	.	40	.	.
O=C(NC1CCCC1)c1ccc2c(c1)N(Cc1ccc(C(F)(F)F)cc1)C(=O)c1ccccc1S2	9.2µM*	21µM*	.	.	.	.
CCCCCn1c(=O)c(-c2nc3ccccc3[nH]2)c(O)c2ccccc21	9.2µM*	21µM*	?	112	18µM*	?
CN(c1ccccc1C(=O)O)S(=O)(=O)c1ccc2[nH]c(=O)oc2c1	-5%	-3%	.	.	.	4%
COc1ccc2cc3c(N)nn(C(=O)c4cccc(F)c4)c3nc2c1	?	?	5%	-12	?	?
COc1ccc(/C=C/C(=O)c2ccccc2O)cc1CN1CCOCC1	?	16µM*	?	-6	?	?
CC(=O)c1cccc(CN2CCC(CO)(CCCc3ccccc3)CC2)c1	23µM*	?	12%	-18	-3%	0%
CCN(CC)c1ccc(NC(=O)CN2C(=O)CC(C)(C)S(=O)(=O)c3ccccc32)c(C)c1	16µM*	15µM*	-1%	0	4%	3%
SMILES	TDP1 cell noCPT	DT40 TDP1 CPT	MCF10A rerep	IL-1B inflam inh	SW480 rereplic	BCR signal inh
CC(C)[C@H](N)C(=O)NC[C@H]1O[C@@H](n2cnc3c(N)ncnc32)[C@H](O)[C@@H]1O	-9%	-8%	20%	1	-22%	-1%
CCOC(=O)Cc1cc(-c2ccc(F)cc2)nc2ccc3ccccc3c12	29µM*	?	27%	12	-3%	0%
O=C(NC1CCCC1)C(c1cccs1)N(Cc1ccco1)C(=O)Cn1nnc(-c2cccs2)n1 (configuration not stated)	?	21µM*	13%	-20	-2%	?
Cc1ccc(NC(=O)CN(C)S(=O)(=O)c2ccc3c(c2)n(C)c(=O)c(=O)n3C)cc1	-3%	?	?	2	?	-3%
CCN(CC)S(=O)(=O)c1ccc(N/N=C(\C)c2cccnc2)nc1	-5%	3%	-8%	-51*	0%	1%
Cc1onc(-c2ccccc2)c1-c1nnc(COC(=O)c2ccc(O)cc2)o1	?	-12%	7%	32	-30%	4%
O=C1CCCC2[C@@H]3CCC[N@+]4([O-])CCC[C@H](CN12)C34 (some centres not stated)	1%[9.04 µM]	6%[9.04 µM]	.	.	.	.
COC(=O)C1=C(C)NC(=S)NC1c1ccc(-c2cc(Cl)ccc2Cl)o1 (configuration not stated)	5.8µM*	6.5µM*	?	33	?	4%
O=C(CSc1nc(-c2ccccc2)[nH]c1-c1ccccc1)Nc1ccc2c(c1)OCO2	15µM*	21µM*	.	.	.	.
CC(=O)Nc1ccc(S(=O)(=O)N2CCC(c3nc4c(nnn4Cc4ccccc4Cl)c(=O)[nH]3)CC2)cc1	16%	26%	11%	-51*	-4%	?
COc1ccccc1OCc1nc(C#N)c(N2CCCC2)o1	-1%	9%	-10%	0	6%	22%
Cc1nn(Cc2ccccc2)c2c1C(c1ccc(Cl)cc1)C(C#N)=C(N)O2 (configuration not stated)	21µM*	18µM*	?	12	-1%	?
CCOc1ccc(NC(=O)CCCNC(=O)Cn2cnc3sc(C)c(C)c3c2=O)cc1	-24%	1%	?	9	?	-1%
COc1ccc(S(=O)(=O)N2CCCCC2c2cc(C(=O)N3CCOCC3)no2)cc1 (configuration not stated)	-5%	-22%	.	18	.	.
COc1ccc(Cn2c(-c3ccco3)nc3oc4ccccc4c(=O)c3c2=O)cc1	-13%	-12%	-1%	?	-9%	10%
O=C(NCCCc1nc2ccccc2n1Cc1cccc(Cl)c1)c1ccco1	23µM*	16µM*	.	.	.	.
